A selection: hits, their analogues and other compounds. The true share with any hit is near 5.4%.
Calb FLC = C. albicans growth modulation with fluconazole. growth inhibition, % (no concentration beside the values). C. albicans CaCi-2 (fluconazole-resistant clinical isolate) + fluconazole, Alamar Blue growth, 48 h. 0.57% of 300,000 active;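 active = growth inhibition above about 58% in most replicates, limit read from the data, passing the limit was not always enough; inconclusive = exactly half the replicates above a set limit; inactive = most replicates below a set limit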;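 also: all wells also contain fluconazole at 8 µg/ml as a sub-toxic cotreatment; 0% = median of DMSO wells and 100% = median of geldanamycin control wells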
Mdm2-MdmX inh = inhibitors of human Mdm2/MdmX interaction | O15151+Q00987 | SaOS-2 split-luciferase Mdm2/MdmX complementation, luminescence | inhibition, % at 8 µM | 3% of 330,000 active | AID 485346;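 active = inhibition of at least 50% at 8 µM in the primary screen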
Target sequence (O15151 whole entry, looked up): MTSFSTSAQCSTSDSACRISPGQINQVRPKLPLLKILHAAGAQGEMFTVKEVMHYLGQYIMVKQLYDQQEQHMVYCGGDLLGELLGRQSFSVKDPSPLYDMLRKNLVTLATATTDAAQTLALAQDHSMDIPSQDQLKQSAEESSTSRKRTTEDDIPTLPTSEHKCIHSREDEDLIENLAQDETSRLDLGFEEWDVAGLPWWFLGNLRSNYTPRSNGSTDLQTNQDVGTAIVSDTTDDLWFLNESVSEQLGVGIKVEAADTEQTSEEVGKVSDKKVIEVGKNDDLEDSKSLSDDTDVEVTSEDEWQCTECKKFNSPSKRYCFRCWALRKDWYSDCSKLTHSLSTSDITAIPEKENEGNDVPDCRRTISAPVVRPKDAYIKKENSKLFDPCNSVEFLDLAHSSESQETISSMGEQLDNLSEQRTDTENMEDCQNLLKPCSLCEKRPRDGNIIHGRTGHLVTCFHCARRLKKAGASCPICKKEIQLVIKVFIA
Target sequence (Q00987 whole entry, looked up): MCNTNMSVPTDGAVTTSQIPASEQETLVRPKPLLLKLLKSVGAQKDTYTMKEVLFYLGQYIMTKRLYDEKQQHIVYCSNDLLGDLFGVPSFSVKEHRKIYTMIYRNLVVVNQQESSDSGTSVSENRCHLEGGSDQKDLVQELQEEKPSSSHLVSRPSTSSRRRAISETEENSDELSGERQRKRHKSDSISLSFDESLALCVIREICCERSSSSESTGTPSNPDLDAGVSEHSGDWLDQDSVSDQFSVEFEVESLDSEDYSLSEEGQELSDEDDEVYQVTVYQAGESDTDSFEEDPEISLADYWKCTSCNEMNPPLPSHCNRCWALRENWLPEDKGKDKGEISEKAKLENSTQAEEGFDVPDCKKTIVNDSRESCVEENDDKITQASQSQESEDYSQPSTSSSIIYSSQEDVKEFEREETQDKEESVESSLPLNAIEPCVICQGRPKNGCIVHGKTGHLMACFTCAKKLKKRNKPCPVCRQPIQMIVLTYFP
CSC inhib = blocks cancer stem cells; cancer stem cell-like cells viability, luminescence; inhibition, % at 7.5 µM; 1.1% of 300,000 active; in the data active = inhibition above about 75%; inconclusive = no clear call, values can overlap the other calls; tested in HMLE shEcad cells
Beta cell apopt = blocks beta cell apoptosis; protection from apoptosis, % (no concentration beside the values); INS-1E cytokine-induced death, ATP luminescence, 48 h; percent of positive-control rescue, neutral wells zero; 0.8% of 300,000 active; AID 435005;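 active = Every replicate reaches about 75%, or at least half do and their mean reaches it too, limit read from the data; inconclusive = At least half of replicates reach the limit but their mean does not; inactive = Under half of replicates reach the limit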;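 also: 0% = cytokine-treated negative control wells and 100% = positive control rescue; higher means more ATP so stronger rescue from cytokine killing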
MPTP block = inhibitors of mitochondrial permeability transition pore; isolated mouse mitochondria, Ca2+ swelling absorbance, 30 min; inhibition, % at 10 µM; 1.4% of 360,000 active; AID 602449;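 active = inhibition of 50% or more, scaled per plate between neutral and stimulator controls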;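 also: 0% = DMSO wells given calcium and 100% = 1 mM EGTA wells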
SKKanGAS inh = inhibitors of SKKanGAS S. pyogenes growth in kanamycin (SK-promoter or general growth effect). BacTiter-Glo, 6 h. inhibition, % at 7.5 µM. 1.3% of 300,000 active. AID 1662;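 active = mean replicate score, as percent of positive control median, at least 50; inconclusive = mean below 50 but one replicate at or above 50; inactive = mean and every replicate below 50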;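 also: strain carries kanamycin resistance gene driven by streptokinase promoter and grows in 40 µg/ml kanamycin; loss of luminescence reflects streptokinase promoter inhibition or plain growth inhibition; 0% = median of DMSO wells and 100% = positive control at its reference dose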
An asterisk follows results filed as active.

Screening Clc1ccc(-c2nc(N3CCCCC3)nc3ccccc23)cc1 returned Mdm2-MdmX inh 25.3, CSC inhib 1.0, Beta cell apopt 7.4, MPTP block 2.3 and SKKanGAS inh 89.9*.
For Cc1cccc(Sc2nc(-c3ccccc3)ncc2C(=O)O)c1 the results were Calb FLC 108.7*, Mdm2-MdmX inh 7.7, CSC inhib 15.3, Beta cell apopt -2.2, MPTP block 0.6 and SKKanGAS inh -19.6.
Screening CCOC(=O)OC(C)OC(=O)[C@@H]1N2C(=O)[C@@H](NC(=O)[C@H](N)c3ccccc3)[C@H]2SC1(C)C (some centres not stated) returned Mdm2-MdmX inh 19.1, CSC inhib -12.8, Beta cell apopt -3.7 and MPTP block -1.7.
Screening Cc1ccc(NC(=O)c2cc(N3C(=O)CCC3=O)ccc2N2CCOCC2)cc1 returned Calb FLC 7.1, Mdm2-MdmX inh 5.0, CSC inhib -13.4, Beta cell apopt 8.6, MPTP block -0.5 and SKKanGAS inh -8.7.
CCN1C(=O)[C@H]2[C@H]3CN=C(SCc4ccc(C#N)cc4)N3[C@@](Cc3ccccc3)(C(=O)OC)[C@H]2C1=O was read as Mdm2-MdmX inh 5.7 and MPTP block -0.3.
For COc1ccc(NC(=O)CSc2nc3nc(-c4cccs4)cc(C(F)(F)F)c3c(=O)[nH]2)c(OC)c1 the results were Calb FLC 0.7, Mdm2-MdmX inh 1.2, CSC inhib 13.8, Beta cell apopt -3.4, MPTP block 22.8 and SKKanGAS inh 54.4*.
For Cc1cccc(C(=O)Oc2c(Br)cc(Br)cc2/C=N/NC(=O)c2ccncc2)c1 the results were Calb FLC 31.3, Mdm2-MdmX inh 7.0, Beta cell apopt -5.5, MPTP block -2.7 and SKKanGAS inh -0.4.
`Cc1cc(C(=O)N/N=C/c2cc(Br)ccc2OC(=O)c2ccc(Br)cc2)n[nH]1` gave Calb FLC -6.3, Mdm2-MdmX inh 44.9, CSC inhib -21.9, Beta cell apopt 91.1* and SKKanGAS inh 9.3.
Screening COc1ccccc1N=C1NC(=O)/C(=C/c2ccc(N(C)C)cc2)S1 returned Calb FLC -3.1, Mdm2-MdmX inh 44.9, CSC inhib 52.7, Beta cell apopt 7.0, MPTP block 0.4 and SKKanGAS inh 55.8*.
Cc1ccc(C(=O)NNC(=S)NC(=O)c2ccccc2)cc1 was read as Calb FLC 36.1, Mdm2-MdmX inh 31.0, CSC inhib 11.6, MPTP block 16.0 and SKKanGAS inh 99.1*.
For C/C(=N\Nc1nc(C)cc(-c2ccccc2)n1)c1ccc(O)cc1 the results were Calb FLC -1.5, Mdm2-MdmX inh 26.0, CSC inhib -8.3, Beta cell apopt 82.9*, MPTP block 1.1 and SKKanGAS inh -0.2.
Screening Cc1ccc(NC(=O)C(=O)c2cn(CC(=O)N3CCCCC3)c3ccccc23)cc1 returned Calb FLC 18.1, Mdm2-MdmX inh 23.4, CSC inhib -8.2, Beta cell apopt 13.5, MPTP block -20.6 and SKKanGAS inh 7.7.
`CC(C)N1CCN(Cc2ccc(-c3ccccc3)cc2)CC1CCO` (configuration not stated) gave Calb FLC -14.0, Mdm2-MdmX inh 16.3, CSC inhib 54.0, MPTP block 23.2 and SKKanGAS inh 6.6.
Screening CCOC(=O)Cc1cc(=O)n2[nH]cc(-c3cccc(Br)c3)c2n1 returned Calb FLC 9.6, Mdm2-MdmX inh 14.3, CSC inhib 27.0, Beta cell apopt 1.3, MPTP block -3.6 and SKKanGAS inh 71.2*.
Screening CCc1ccccc1-n1c(SCC(=O)NC)nnc1-c1cccnc1 returned Calb FLC 4.6, Mdm2-MdmX inh 2.6, MPTP block 0.7 and SKKanGAS inh 17.3.
CC(NS(=O)(=O)c1cccc(C(=O)NCc2ccncc2)c1)c1ccccc1 (configuration not stated) was read as Mdm2-MdmX inh 4.7, Beta cell apopt -3.5 and MPTP block 3.4.
Oc1c(Br)cc(Br)cc1CNc1cccc2cccnc12 was read as Calb FLC 81.0*, Mdm2-MdmX inh 25.5, CSC inhib 13.9, Beta cell apopt -14.6, MPTP block 5.9 and SKKanGAS inh 88.5*.
For COc1ccc(N2CCN(C(=O)CCNS(=O)(=O)c3ccc(Br)s3)CC2)cc1 the results were Calb FLC -4.0, Mdm2-MdmX inh 17.2, CSC inhib 2.3, Beta cell apopt -11.0, MPTP block -0.8 and SKKanGAS inh -4.7.
For CCCC/C(C)=N/NC(=O)CN(c1ccc(Br)cc1)S(=O)(=O)c1ccccc1 the results were Calb FLC 2.0, Mdm2-MdmX inh -13.0, CSC inhib -5.8, Beta cell apopt -3.9, MPTP block 0.4 and SKKanGAS inh 11.2.
COc1ccc(C)cc1S(=O)(=O)N(C)CC(=O)NCc1ccccn1 was read as Calb FLC -3.2, Mdm2-MdmX inh 14.2, CSC inhib -16.5, MPTP block -0.9 and SKKanGAS inh -2.5.
For c1ccc(-c2nnc(-c3ccccc3)nn2)cc1 the results were Calb FLC -25.8, Mdm2-MdmX inh -191.4, CSC inhib 1.9, Beta cell apopt -4.5, MPTP block -0.1 and SKKanGAS inh -0.1.
Screening N/C(Cc1nc(-c2ccc(Br)cc2)cs1)=N\O returned Calb FLC 98.7*, Mdm2-MdmX inh -11.2, CSC inhib -7.2, Beta cell apopt -4.3, MPTP block 0.4 and SKKanGAS inh 5.8.
`CCN1C[C@@H]2[C@@H]3C(=O)N(Cc4ccccc4)C(=O)[C@@H]3[C@](CC)(C1=O)N2C(=O)c1ccc(Br)cc1` gave MPTP block 0.2.
For CCCn1c(N)c(N(CCOC)C(=O)/C=C/c2cccc(Cl)c2)c(=O)[nH]c1=O the results were Calb FLC 5.8, Mdm2-MdmX inh 0.9, CSC inhib -11.1, Beta cell apopt 5.0, MPTP block 0.3 and SKKanGAS inh -0.5.
Screening O=C(NC(=S)N1CCN(c2ccc(F)cc2)CC1)C12CC3CC(CC(C3)C1)C2 returned Calb FLC 1.5, Mdm2-MdmX inh 4.2, CSC inhib 7.5, Beta cell apopt 0.1, MPTP block 2.9 and SKKanGAS inh 50.9*.
COc1ccc(-c2c(C#N)c(N)nc3sc(C(=O)c4ccccc4)c(N)c23)cc1 was read as Calb FLC 0.1, CSC inhib 31.4, Beta cell apopt -1.4, MPTP block 1.2 and SKKanGAS inh 52.9*.
CNC(=O)c1sc(N2N=C3/C(=C\c4ccccc4)CCCC3C2c2ccccc2)nc1C (configuration not stated) was read as MPTP block 0.2.
Screening Cc1ccc(N=Nc2c(N)nn3c(C)cc(C)nc23)cc1 returned Calb FLC 37.9, Mdm2-MdmX inh 20.7, Beta cell apopt 9.5, MPTP block 0.6 and SKKanGAS inh -4.9.
COc1cccc(/C=N/Nc2ccnc(=O)[nH]2)c1O was read as Calb FLC 37.6, Mdm2-MdmX inh 34.8, CSC inhib 9.4, Beta cell apopt 92.7*, MPTP block -1.1 and SKKanGAS inh -4.1.
`CCN(CC)c1ccc(/C=N/NC(=O)c2ccoc2C)c(O)c1` gave Calb FLC -1.8, Mdm2-MdmX inh 39.0, CSC inhib 43.3, Beta cell apopt 100.5*, MPTP block 4.4 and SKKanGAS inh 29.8.

High-throughput results as filed in PubChem.
